# “And” between values parts separate entries of the source, which are not always exact repeats. Equal entries are not always repeated. The full ranking holds about 5,300 compounds; the median of “PER2::LUC luminescence relative to vehicle control” is about 0.96, and the highest 2% start at about 1.3. The entries come from a sample that favours the highest values as a whole.
# Test system: mPer2Luc MEF
# Assay: PER2::LUC luminescence relative to vehicle control (fold of vehicle); higher = higher PER2::LUC reporter signal
# Details: 10 µM
# Procedure, shortened: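 The value is PER2::LUC luminescence expressed as fold of vehicle control. Mouse embryonic fibroblasts carrying the mPer2Luc reporter were seeded at ~3000 cells per well in 384-well plates and grown in DMEM with 10% FBS at 37 °C and 5% CO2. Compounds from commercial libraries were added at 10 μM 48 h after seeding, and luminescence was read with the ONE-Glo luciferase assay system 24 h and 30 h after treatment, followed by an alamarBlue viability assay.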
Compound,PER2::LUC luminescence (time after treatment 24 h),PER2::LUC luminescence (time after treatment 30 h)
CC(C)Cc1ccc([C@@H](C)C(=O)O)cc1,0.974,0.981
O=C(Nc1ncc([N+](=O)[O-])s1)c1ccc([N+](=O)[O-])c(Cl)c1,0.928,1.22
O=c1c(O)c(-c2ccccc2)oc2ccccc12,1.08,1.05
Cc1cc(Nc2ccc(NC(=O)c3ccc(Nc4ccnc5ccccc45)cc3)cc2)nc(N)n1,0.945,1
O=C(CCc1ccc(O)cc1)c1c(O)cc(O)cc1OC1OC(CO)C(O)C(O)C1O (stereo not given),1.02,0.948
O=c1ncccn1[C@@H]1O[C@H](CO)[C@@H](O)[C@H]1O,0.999,1.07
CC(=O)Nc1ccc(C(=O)Nc2ccccc2N)cc1,0.744,0.677
N#Cc1cccc2sc(C(=O)N=C(N)N)cc12,1.02,1.08
COc1ccc2c(=O)c(OC)c(-c3ccccc3)oc2c1,0.767,0.809
COc1ccc([C@@H]2OC[C@@H]3[C@H]2CO[C@H]3c2ccc(OC)c(OC)c2)cc1OC,1.05,1.07
Cc1nc(C(=O)N2CCC[C@H]2Cc2nnc(-c3ccccc3)o2)c(-c2ccccc2F)s1,1.06,0.881
C[C@@H](O)[C@H](NC(=O)c1ccc(C#Cc2ccc(CN3CCOCC3)cc2)cc1)C(=O)NO,1.32,1.62
COc1ccc(-c2cc(=O)c3c(OC(C)=O)cc(OC(C)=O)cc3o2)cc1,1.25,1.3
CCCCc1ccc(NC(C)=O)c(C)c1,1.1,1.05
CCC(=O)O[C@]1(C(=O)CCl)[C@@H](C)C[C@H]2[C@@H]3CCC4=CC(=O)C=C[C@]4(C)[C@@]3(F)[C@@H](O)C[C@@]21C,0.711,1.08
CC1=C(/C=C/C(C)=C\C=C\C(C)=C\C(=O)O)C(C)(C)CCC1,2.08,1.87
N[C@](CCCCB(O)O)(CCN1CCCCC1)C(=O)O,1.07,1.08
CC(=O)c1ccc(S(=O)(=O)NC(=O)NC2CCCCC2)cc1,1.02,0.908
CC1(C)[C@@H](O)CC[C@]2(C)[C@H]3C(=O)C=C4[C@@H]5C[C@@](C)(C(=O)O)CC[C@]5(C)CC[C@@]4(C)[C@]3(C)CC[C@@H]12,1.22 and 0.966,1.5 and 0.907
OC[C@H]1O[C@@H](Oc2ccc(O)cc2)[C@H](O)[C@@H](O)[C@@H]1O,1.02,0.876
COC(=O)C1=C(C)NC(C)=C(C(=O)OCCN(C)Cc2ccccc2)C1c1cccc([N+](=O)[O-])c1 (stereo not given),1.07,0.867
COc1cc(CC(=O)O)ccc1O,0.99,0.874
CC(C)CCC[C@@H](C)[C@H]1CC[C@H]2[C@@H]3C=CC4=CC(=O)CC[C@]4(C)[C@H]3CC[C@]12C,0.981,0.927

Compound,PER2::LUC luminescence (time after treatment 24 h),PER2::LUC luminescence (time after treatment 30 h)
Cc1ccc(NC(=O)Nc2cc(-c3ccccc3-c3nn[nH]n3)ccc2N(CC(C)C)CC(C)C)cc1,0.966,0.93
CCCCCCCCCCCCCCCC(=O)OC/C=C(C)/C=C/C=C(C)/C=C/C1=C(C)CCCC1(C)C,0.929 and 0.69,0.976 and 0.869
CCOC(=O)C1=C(COCCN)NC(C)=C(C(=O)OC)[C@@H]1c1ccccc1Cl,0.445,0.46
Cn1nnc(-c2ccc(-c3ccc(N4C[C@H](CO)OC4=O)cc3F)cn2)n1,1.39 and 1.4,1.56 and 1.53
CCOc1ccc2nc(S(N)(=O)=O)sc2c1,1.19,1.28
NC(=O)c1cccc2ncc(-c3ccc(Cl)cc3)nc12,1.12,1.16
CCOC(=O)c1sc(NC(=O)[C@H](C(C)C)n2c(=O)[nH]c3ccccc3c2=O)nc1C,1.02,0.987
CCOc1cc2c(c(F)c1OCC)C(=N)N(CC(=O)c1cc(N3CCOCC3)c(OC)c(C(C)(C)C)c1)C2,0.14,0.117
CC1(C)CCC[C@](C)([C@H]2CC[C@]3(C)[C@@H]2[C@H](O)C[C@@H]2[C@@]4(C)CC[C@H](O)C(C)(C)[C@@H]4CC[C@]23C)O1,1.02,1.02
C/C=C(/C)C(=O)O[C@H]1CC(C)=CC(=O)[C@@]2(C)CC[C@@](O)(C(C)C)[C@H]12,1.01,0.988
COc1ccc2nc(/C=C/c3cccc([N+](=O)[O-])c3)n(-c3ccc(C(=O)O)cc3)c(=O)c2c1,1.05,1.01
NC1(C(=O)O)C[C@@H](C(=O)O)[C@H](C(=O)O)C1 (racemic),0.98,0.892
Cc1cc(OCc2nc(-c3ccccc3Cl)cs2)ccc1CCC(=O)O,1.11,1.28
CCOc1ccc(Oc2ccc(OCc3cc(F)ccc3F)cc2)c(N)c1,1.03,0.887
OCC1OC(n2cnc3c(NC4CCCC4)nc(Cl)nc32)C(O)C1O (stereo not given),0.932,0.97
COc1cc2ncnc(N(C)c3cccc(Br)c3)c2cc1OC,0.83,0.741
CCCC1(C)C(C#N)(C#N)C1(C#N)C#N,1.15,1.04
O=C(Nc1cccc(Cl)c1)c1ccccn1,1.65,1.48
CC(C)COC(=O)c1ccc(N)cc1,1.34,1.43
O=C(CS(=O)(=O)Cc1ccccc1)N1CCOCC1,0.841,0.781
COc1cc(OC)cc(C(=O)Nc2ccc(Cl)c(-c3nc4ccc(N(C)C)cc4[nH]3)c2)c1,0.977,1.35
COC(=O)C1=CO[C@@H](O[C@@H]2O[C@H](CO)[C@@H](O)[C@H](O)[C@H]2O)[C@H]2[C@@H]1C(=O)C[C@@H]2C,0.968,0.979

# Reference: the supplement of paper PMC9334596
